Each structure is given as a SMILES string. Compounds without any hit were thinned out: in the full panel of roughly 83,000, 20% have a hit.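 How to read the values: 0–100, growth inhibition (40 = 60% inhibited); 0, no net growth; -100 to 0, cell death (-40 = 40% of starting cells died; -100 = all dead).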 Unmarked numbers belong to inactive results. Calls of active or inactive are those of the source. The calls were made as follows: active = growth percent below 10; inactive = the rest.

In one test the test system is MOLT-4 leukemia. Put plainly: NCI-60 one-dose screen, 48 h (100 = growth as untreated, 0 = no growth, -100 = all killed). Particulars: 10 µM unless noted.
`CCC1S/C(=N\N=C(/C)c2cccs2)N(c2ccccc2)C1=O` (stereo unspecified): the growth was 63.9%.
The same measure, in the same setting: under `COc1ccc2c(c1)/C(=C/c1c(-c3cc(OC)c(OC)c(OC)c3Br)nc3sccn13)C(=O)N2` stands 73.2%; under `N#CC(C#N)=C(C#N)c1c[nH]c2ccccc12`, 75.7%.
Same read-out and setting: then `CNC(=O)NN`, with 105%; and `ClC1c2ccccc2CCc2ccccc21`, with 107%.
With `COc1ccc(-c2cc3ccc(N(C)C)cc3nc2N)c(F)c1`, the growth is 26.3%.
On the same count and under the same terms, under `CCOC(=O)C(C)(CSSCC(C)(NC(=O)c1ccc2ccccc2c1)C(=O)OCC)NC(=O)c1ccc2ccccc2c1` (stereo unspecified) stands 53.1%; under `COc1ccc(-c2cc(-c3nnc(SC/C(=N\O)c4ccccc4)n3-c3ccccc3)c3ccccc3n2)cc1`, 98.4%.
The same measure, in the same setting: then `CC(=O)Nc1ccc([I+]c2ccc([N+](=O)[O-])cc2)cc1`, with 86.9%; and `O=[N+]([O-])c1ccc(NS(=O)(=O)c2ccccc2)c2ccccc12`, with 38%.
On the same count and under the same terms, then `COc1ccc(-c2c(C#N)cnc(N)c2-c2nc3cc(C)c(C)cc3[nH]2)cc1`, with 104%.
With `S=c1n(CNc2ccc(Cl)nn2)nc(-c2cc(Cl)cc(Cl)c2Cl)n1/N=C/c1ccc(Cl)cc1`, the growth was 60.5%.
As to `Cc1ccc2c(c1)Nc1ccc(C)cc1C2(C)C`, the growth was 73.4%.
The same measure, in the same setting: then `Clc1ccc2c(NCCNc3nc(Cl)nc4ccccc34)ccnc2c1`, with -52.4% (active); and `CN1CCN(Cn2nc(-c3cc(Cl)cc(Cl)c3Cl)n(/N=C/c3ccc(Cl)cc3)c2=S)CC1`, with 59%.
On the same count and under the same terms, then `C=C1C(=O)O[C@H]2[C@H]1CC/C(COC(=O)c1ccc(Cl)nc1)=C\CC[C@@]1(C)O[C@@H]21`, with -28.6% (active); and `COc1ccc(/C=N/C2=NNC(C)(c3ccccc3O)N2C(Cc2c[nH]c3ccccc23)C(=O)O)cc1` (stereo unspecified), with 14.4%; and `COc1ccc(/C=C/C(=O)/C=C(/C=C/c2ccc(OC)c(OC)c2OC)OB(F)F)c(OC)c1OC`, with 3.43% (active).
On the same count and under the same terms, under `Cc1cc(N2CCOCC2)nc(N(CCNc2ccnc3cc(Cl)ccc23)Cc2ccco2)n1` stands 5.1% (active); under `NN=C(c1ccc(Cl)cc1)c1ccc(Cl)cc1`, 97.8%; under `Cc1cc2c(cc1C)N(C(=O)CCl)CCN2C(=O)CCl`, 1.2% (active).
Take `COc1cccc(/C=N/C(=S)NC2(C)C3CCC(C3)C2(C)C)c1O` (stereo unspecified): the growth is 63.8%.
Consider `CC(=O)c1cc2c(N)c(C(=O)Nc3cccc(Cl)c3)sc2nc1C`, for which the growth is 73.4%.
The same measure, in the same setting: then `CCOC(=O)c1cnc2c(OC)ccc(OC)c2c1Cl`, with 113%; and `CCOc1cccc(Nc2nc(N)nc3[nH]c4ccc(O)cc4c23)c1`, with 53.9%; and `CC(C)CCC[C@@H](C)[C@H]1CC[C@H]2[C@@H]3CC=C4N(c5ccccc5)C(=O)CC[C@]4(C)[C@H]3CC[C@]12C`, with 79.9%.
On the same count and under the same terms, then `C=C(C)[C@@H]1C/C=C(\COC(=O)[C@H](OC(C)=O)C(NC(=O)c2ccccc2)c2ccccc2)CC[C@H]2O[C@]2(C)CC/C=C(\C)CC1` (stereo partly specified), with 17.6% [5 µM]; and `C/C(=N/NC(=O)Cn1c2ccccc2c2ccncc21)c1cccs1`, with 83.1%; and `CC(=S)Nc1ccccc1`, with 103%.
Same read-out and setting: under `Nc1ccc(S(=O)(=O)Nc2cc(I)cc(I)c2)cc1` stands -69.4% (active); under `Cc1cn([C@]2(CF)O[C@H](CO)C2C)c(=O)[nH]c1=O` (stereo partly specified), 94%.
Regarding `COc1cc(NC(C)CCCN2C(=O)c3ccccc3C2=O)c2nccc(C)c2c1OC` (stereo unspecified), the growth was -44.2% (active).
On the same count and under the same terms, then `O=C(O)c1ccccc1C(=O)c1ccc(I)cc1`, with 94.3%.
The same measure, in the same setting: then `CC(C(=O)O)N1C(N)=NNC1c1ccccc1O` (stereo unspecified), with 68.1%; and `COc1ccc(C2=NN(C(=O)COc3ccc(Cl)cc3)C(O)(c3cc(F)c(Cl)cc3Cl)C2)cc1OC` (stereo unspecified), with -32% (active).
Same read-out and setting: under `CCCCNC(=O)Oc1ccc(/C(=C(/CC)Cc2ccccc2)c2ccc(OCCCN(C)C)cc2)cc1` stands 63.4%.
On to `COc1ccc(C(=O)Cn2cnc3c(Nc4cc(C(=O)Nc5ccc(N6CCN(CCO)CC6)cc5)ccc4C)ncnc32)cc1`, for which the growth is 90%.
The same measure, in the same setting: under `COc1cc(NC(=O)c2cc(OC)c3ccn(C)c3c2)cc2c1C[C@]1(C)CC[C@@H](O)C(C)(C)[C@H]1O2` stands 6.92% (active).

Another test deals with SR leukemia. Described as above. Particulars: 10 µM unless noted.
As to `CCC1S/C(=N\N=C(/C)c2cccs2)N(c2ccccc2)C1=O` (stereo unspecified), the growth was 32.6%.
For the compound `COc1ccc2c(c1)/C(=C/c1c(-c3cc(OC)c(OC)c(OC)c3Br)nc3sccn13)C(=O)N2`, the growth was 95.1%.
Consider `N#CC(C#N)=C(C#N)c1c[nH]c2ccccc12`, for which the growth was 58.1%.
Turning to `CNC(=O)NN`, the growth was 104%.
On the same count and under the same terms, then `ClC1c2ccccc2CCc2ccccc21`, with 89.2%; and `COc1ccc(-c2cc3ccc(N(C)C)cc3nc2N)c(F)c1`, with 12.9%; and `CCOC(=O)C(C)(CSSCC(C)(NC(=O)c1ccc2ccccc2c1)C(=O)OCC)NC(=O)c1ccc2ccccc2c1` (stereo unspecified), with 61.2%.
Same read-out and setting: then `COc1ccc(-c2cc(-c3nnc(SC/C(=N\O)c4ccccc4)n3-c3ccccc3)c3ccccc3n2)cc1`, with 86.8%; and `CC(=O)Nc1ccc([I+]c2ccc([N+](=O)[O-])cc2)cc1`, with 87.7%; and `O=[N+]([O-])c1ccc(NS(=O)(=O)c2ccccc2)c2ccccc12`, with 51.6%.
On the same count and under the same terms, under `COc1ccc(-c2c(C#N)cnc(N)c2-c2nc3cc(C)c(C)cc3[nH]2)cc1` stands 20.2%; under `S=c1n(CNc2ccc(Cl)nn2)nc(-c2cc(Cl)cc(Cl)c2Cl)n1/N=C/c1ccc(Cl)cc1`, 32.5%.
As for `Cc1ccc2c(c1)Nc1ccc(C)cc1C2(C)C`, the growth was 88.3%.
In the case of `Clc1ccc2c(NCCNc3nc(Cl)nc4ccccc34)ccnc2c1`, the growth was -27.3% (active).
Still for that read-out and setting: under `CN1CCN(Cn2nc(-c3cc(Cl)cc(Cl)c3Cl)n(/N=C/c3ccc(Cl)cc3)c2=S)CC1` stands 38.7%; under `C=C1C(=O)O[C@H]2[C@H]1CC/C(COC(=O)c1ccc(Cl)nc1)=C\CC[C@@]1(C)O[C@@H]21`, -13.2% (active); under `COc1ccc(/C=N/C2=NNC(C)(c3ccccc3O)N2C(Cc2c[nH]c3ccccc23)C(=O)O)cc1` (stereo unspecified), 6.53% (active).
For the compound `COc1ccc(/C=C/C(=O)/C=C(/C=C/c2ccc(OC)c(OC)c2OC)OB(F)F)c(OC)c1OC`, the growth was 0.627% (active).
Regarding `Cc1cc(N2CCOCC2)nc(N(CCNc2ccnc3cc(Cl)ccc23)Cc2ccco2)n1`, the growth was -22.6% (active).
The same measure, in the same setting: then `NN=C(c1ccc(Cl)cc1)c1ccc(Cl)cc1`, with 104%; and `Cc1cc2c(cc1C)N(C(=O)CCl)CCN2C(=O)CCl`, with -13.6% (active); and `COc1cccc(/C=N/C(=S)NC2(C)C3CCC(C3)C2(C)C)c1O` (stereo unspecified), with 38.4%.
The same measure, in the same setting: under `CC(=O)c1cc2c(N)c(C(=O)Nc3cccc(Cl)c3)sc2nc1C` stands 66.1%.
Turning to `CCOC(=O)c1cnc2c(OC)ccc(OC)c2c1Cl`, the growth is 115%.
Same read-out and setting: under `CCOc1cccc(Nc2nc(N)nc3[nH]c4ccc(O)cc4c23)c1` stands 65.7%; under `CC(C)CCC[C@@H](C)[C@H]1CC[C@H]2[C@@H]3CC=C4N(c5ccccc5)C(=O)CC[C@]4(C)[C@H]3CC[C@]12C`, 92.4%.
Same read-out and setting: under `C=C(C)[C@@H]1C/C=C(\COC(=O)[C@H](OC(C)=O)C(NC(=O)c2ccccc2)c2ccccc2)CC[C@H]2O[C@]2(C)CC/C=C(\C)CC1` (stereo partly specified) stands 3.12% [5 µM] (active); under `C/C(=N/NC(=O)Cn1c2ccccc2c2ccncc21)c1cccs1`, 83.3%; under `CC(=S)Nc1ccccc1`, 103%.
On the same count and under the same terms, then `Nc1ccc(S(=O)(=O)Nc2cc(I)cc(I)c2)cc1`, with 15.8%; and `Cc1cn([C@]2(CF)O[C@H](CO)C2C)c(=O)[nH]c1=O` (stereo partly specified), with 181%.
As for `COc1cc(NC(C)CCCN2C(=O)c3ccccc3C2=O)c2nccc(C)c2c1OC` (stereo unspecified), the growth is 33%.
Still for that read-out and setting: then `O=C(O)c1ccccc1C(=O)c1ccc(I)cc1`, with 101%; and `CC(C(=O)O)N1C(N)=NNC1c1ccccc1O` (stereo unspecified), with 72.2%; and `COc1ccc(C2=NN(C(=O)COc3ccc(Cl)cc3)C(O)(c3cc(F)c(Cl)cc3Cl)C2)cc1OC` (stereo unspecified), with -35.1% (active).
On the same count and under the same terms, under `CCCCNC(=O)Oc1ccc(/C(=C(/CC)Cc2ccccc2)c2ccc(OCCCN(C)C)cc2)cc1` stands 22%; under `COc1ccc(C(=O)Cn2cnc3c(Nc4cc(C(=O)Nc5ccc(N6CCN(CCO)CC6)cc5)ccc4C)ncnc32)cc1`, 83.7%.
Consider `COc1cc(NC(=O)c2cc(OC)c3ccn(C)c3c2)cc2c1C[C@]1(C)CC[C@@H](O)C(C)(C)[C@H]1O2`, for which the growth was 19.2%.

Source of the values: PubChem BioAssay (NCI).
